The nature of assay [1]: Viability qHTS for spleen associated tyrosine kinase inhibitor (SYKi) naive MV4-11 cells (AID 1963823). Further: nearly all actives have a fitted effect of over 40% in size. In outline: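 In this viability screen, compounds acted on SYK inhibitor naive MV4-11 cells for three days (72 hr, 37 C). Remaining viable cells were measured by CellTiter-Glo luminescence following a 10 min room-temperature development.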
Assay [2] can be described thus: Viability qHTS for spleen associated tyrosine kinase inhibitor (SYKi) drug resistant MV4-11 cells (AID 1963824). Further: nearly all actives have a fitted effect of over 35% in size. The essentials:
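SYK-inhibitor-resistant MV4-11 AML cells were seeded at 500 per well onto compound and cultured 72 hours (37 °C, 5% CO2). CellTiter-Glo was then added, and after 10 min at room temperature, luminescence gave viability.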

SMILES strings stand for the structures. Records with an inconclusive call do not appear. A number with no mark means an inactive call. Active and inactive are the calls of the source. The call rests on the fitted dose curve; in most records, active means well fitted cell-killing curve with a large enough effect; inconclusive means small, poorly fitted or top-dose-only effect, or effect the other way; inactive means no such curve, though single readings can be large or run the other way.
Potency means the concentration at half of the fitted maximal effect.

In the case of `CC1(C)S[C@@H]2[C@H](NC(=O)[C@H](N)c3ccc(O)cc3)C(=O)N2[C@H]1C(=O)O`, the Potency result in assay [1] and in assay [2] was “inactive” in each case.
On to `CC1(C)CCCC2(C)C=C(C(=O)O)C(O)CC12` (stereo unspecified), for which the Potency entry in assay [1] and in assay [2] was “inactive” in each case.
As to `CCCCCCCCCCCCCCCCC(C(=O)O)C(O)(CC(=O)O)C(=O)O` (stereo unspecified), the Potency result in assay [1] and in assay [2] was “inactive” in each case.
For `COC(=O)C1=COC(O[C@@H]2O[C@H](CO)[C@@H](O)[C@H](O)[C@H]2O)/C(=C\COC(=O)c2ccc(OC3OC(CO)C(O)C(O)C3O)c(OC)c2)C1CC(=O)OCCc1ccc(O)cc1` (stereo partly specified), the viability (% of control) in assay [1] is 83.5% [at 9.25 µM]. Besides, the viability, % of control in assay [2] is 105% [at 9.25 µM].
For the molecule `OC[C@H]1O[C@@H](OC/C=C/c2ccc(O)cc2)[C@H](O)[C@@H](O)[C@@H]1O`, the Potency result in assay [1] and in assay [2] was “inactive” throughout.
As for `COc1cc2c(cc1O)CC[C@H]1[C@@H]2CC[C@]2(C)[C@H](O)CC[C@@H]12`, the results for the Potency in assay [1] and in assay [2] were 0.58 µM (active) and 0.731 µM (active), respectively.
The like results for `CC(C)CC[C@@H](O)[C@](C)(O)[C@H]1CC[C@@]2(O)C3=CC(=O)[C@@H]4C[C@@H](O)[C@@H](O)C[C@]4(C)[C@H]3CC[C@]12C` were, in that order, “inactive” and “inactive”.
On to `CC1=CC(=O)CC(C)(CO)C1(O)/C=C/C(C)O[C@@H]1O[C@H](CO)[C@@H](O)[C@H](O)[C@H]1O` (stereo partly specified), for which the Potency entry in assay [1] and in assay [2] was “inactive” each time.
For `CC(=O)C=C=C1C(C)(C)CC(O)CC1(C)O[C@@H]1O[C@H](CO[C@H]2OC[C@](O)(CO)[C@H]2O)[C@@H](O)[C@H](O)[C@H]1O` (stereo partly specified), the Potency entry in assay [1] and in assay [2] was “inactive” in each case.
With `CCOC(=O)[C@H](CCc1ccccc1)CC1(C(=O)N[C@H]2CCc3ccccc3N(CC(=O)O)C2=O)CCCC1`, the Potency in assay [1] and in assay [2] was 14.6 µM (active) each time.
As to `COc1cc(/C=C/C(=O)O[C@H]2[C@H](OC(=O)/C=C/c3cc(OC)c(O)c(OC)c3)O[C@H](CO[C@@H]3O[C@H](CO)[C@@H](O)[C@H](O)[C@H]3O)[C@@H](O)[C@@H]2O)ccc1O`, the Potency entry in assay [1] and in assay [2] was “inactive” in each case.
Consider `C/C(=C\C=C\C(C)C1CCC2(C)C3CCC4C(C)(C)C(=O)CCC45CC35CCC12C)C(=O)O` (stereo unspecified), for which the Potency result in assay [1] was “inactive”. Besides, in assay [2], the Potency is 6.32 µM (active).
Taken in the same sequence, the figures for `C=C[C@H]1[C@H](O[C@@H]2O[C@H](CO)[C@@H](O)[C@H](O)[C@H]2O)OC=C2C(=O)OCC[C@]21O` were “inactive” and “inactive”.
Taken in the same sequence, the figures for `C=C1CC[C@H]2[C@@](C)(CCC[C@@]2(C)C(=O)O)[C@@H]1CCC(C)CCO` (stereo partly specified) were “inactive” and “inactive”.
The like results for `CC(=C\C(C)O)/C=C(\C)C(=O)CC1CC(CC(N)=O)CC(=O)O1` (stereo unspecified) were, in that order, “inactive” and “inactive”.
Turning to `C=CC(=O)N1CCC(C2CCNc3c(C(N)=O)c(-c4ccc(Oc5ccccc5)cc4)nn32)CC1` (stereo unspecified), the Potency in assay [1] is 7.42 µM (active); in assay [2] it was 11.8 µM (active).
Taken in the same sequence, the figures for `CC(=O)c1[nH]cc(CCC(=O)O)c1CC(=O)O` were 0.231 µM (active) and “inactive”.
The like results for `COc1cc2c(cc1-c1c(C)noc1C)ncc1[nH]c(=O)n(C(C)c3ccccn3)c12` (stereo unspecified) were, in that order, 0.326 µM (active) and 0.366 µM (active).
For `COc1c(OC2OC(CO)C(O)C(O)C2O)ccc(O)c1C(=O)OCc1ccccc1O[C@@H]1O[C@H](CO)[C@@H](O)[C@H](O)[C@H]1O` (stereo partly specified), the Potency entry in assay [1] and in assay [2] was “inactive” throughout.
With `O=C(Nc1ccc(Cl)cc1)C1CCCN(C(=O)c2cccc(-c3ccco3)c2)C1` (stereo unspecified), the Potency in assay [1] and in assay [2] was 8.2 µM (active) in each case.
For the molecule `C[C@H]1[C@H](C)CC[C@]2(C(=O)O[C@@H]3O[C@H](CO)[C@@H](O)[C@H](O)[C@H]3O)CC[C@]3(C(=O)O)C(=CCC4[C@@]5(C)CC[C@H](O[C@@H]6O[C@H](CO)[C@@H](O)[C@H](O)[C@H]6O)C(C)(C)C5CC[C@]43C)[C@H]12` (stereo partly specified), the viability (% of control) in assay [1] is 69.7% [at 9.25 µM]. Besides, the viability, % of control in assay [2] is 96% [at 9.25 µM].
Regarding `CNc1nc(-c2ccc3c(N)n[nH]c3c2)cc(N2C[C@@H](C(=O)NC3CCCCC3)CC[C@H]2C)n1`, the Potency in assay [1] is 5.25 µM (active); in assay [2], 5.9 µM (active).
For the molecule `O=S(=O)(c1cccc2ccccc12)n1ccc2ccc(N3CCN4CCCC4C3)cc21` (stereo unspecified), the Potency in assay [1] was 23.1 µM (active); in assay [2] it was 20.6 µM (active).
`Cc1ccc(C)c(S(=O)(=O)n2cnc3ccccc32)c1`: the Potency entry in assay [1] and in assay [2] was “inactive” throughout.
Turning to `C=C[C@H]1C(O[C@@H]2O[C@H](CO)[C@@H](O)[C@H](O)[C@H]2O)OC=C2C(=O)N3CCc4c([nH]c5ccccc45)C3CC21` (stereo partly specified), the Potency result in assay [1] and in assay [2] was “inactive” each time.
As to `O=C(/C=C/c1ccccc1O)O[C@@H]1O[C@H](CO)[C@@H](O)[C@H](O)[C@H]1O`, the Potency entry in assay [1] and in assay [2] was “inactive” each time.
In the case of `CCCN(CCC)C(=O)C(CCC(=O)OCCCN1CCN(CCOC(=O)Cc2c(C)n(C(=O)c3ccc(Cl)cc3)c3ccc(OC)cc23)CC1)NC(=O)c1ccccc1` (stereo unspecified), the Potency in assay [1] was 23.1 µM (active); in assay [2], 20.6 µM (active).
Taken in the same sequence, the figures for `CCc1c(Cl)c(O)c(Cl)c(O)c1C(=O)O[C@H]1[C@H](O)[C@H](OC)[C@H](OC/C2=C\C=C\C[C@H](O)/C(C)=C\[C@H](CC)[C@@H](O[C@@H]3OC(C)(C)[C@@H](OC(=O)C(C)C)[C@H](O)[C@@H]3O)/C(C)=C/C(C)=C/C[C@@H]([C@@H](C)O)OC2=O)O[C@@H]1C` were 7.09 µM (active) and 3.99 µM (active).

(Values after PubChem BioAssay (NCATS).)
